Test results reported in a collection of fitness landscapes (doi:10.1016/j.celrep.2020.107928).
Whole data set: some 81,000 sequences, median “one-hybrid fitness for binding NBS DNA” near -0.1, cut for the highest 2% near 0.36. The full list was thinned out, with the highest values kept by preference.

B1: Caulobacter ParB omega fusion; a variant is named by its letters at X, in order, B8GW30 (parent)
chain: MESVVVGEPGMSEGRRGLGRGLSALLGEVDAAPAQAPGEQLGGSREAPIEILQRNPDQPRRTFREEDLEDLSNSIREKGVLQPILVRPSPDTAGEYQIVAGERAWRAAQRAGLKTVPIMVRELDDLAVLEIGIIENVQRADLNVLEEALSYKVLMEKFERTQENIAQTIGKSXSHVANXMRLLXLPDEVQSYLVSGELTAXHARAIAAAADPVALAKQIIEGGLSVRETEALARKAPNLSAGKSKGGRPPRVKDTDTQALESDLSSVLGLDVSIDHRGSTGTLTITYATLEQLDDLCNRLTRGI

Variants of: B1
Assay: one-hybrid fitness for binding NBS DNA (the Noc-binding site; scaled: cognate 1, non-cognate 0); higher = stronger binding
Conditions: with NBS DNA site
How it was run: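 Bacterial one-hybrid selection in E. coli USO rpoZ- hisB- pyrF- with a HIS3 reporter carrying the site 19 bp from the promoter, screening Caulobacter ParB libraries with four specificity codons randomised (NNS). Cells grew 48 hours at 37°C on M9-minus-histidine plus 0.1 mM IPTG and 5 mM 3-AT. Plasmids before and after selection were Illumina-sequenced, three replicate libraries pooled, and variants under 10 reads dropped. Fitness is the log change in variant-to-wild-type read ratio, rescaled to cognate 1, non-cognate 0.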

Variant | one-hybrid fitness for binding NBS DNA
VWQD | ≤ 0.2
RNQS | 0.281
FLHG | ≤ 0.2
RITP | ≤ 0.2
RTTR | 0.571
RATN | ≤ 0.2
RTTF | ≤ 0.2
RSTN | ≤ 0.2
RATP | ≤ 0.2
RSTP | ≤ 0.2
RTTQ | ≤ 0.2
RATR | 0.43
RITR | 0.437
RITD | ≤ 0.2
RSTR | 0.447
PCDK | ≤ 0.2
FRRH | ≤ 0.2
RLSY | ≤ 0.2
INTS | ≤ 0.2
LHDW | ≤ 0.2
TECL | ≤ 0.2
SMQN | ≤ 0.2
TDVE | ≤ 0.2
RRTF | ≤ 0.2
RLTY | ≤ 0.2

Variant | one-hybrid fitness for binding NBS DNA
RHTR | 0.459
RLTQ | ≤ 0.2
RHTK | ≤ 0.2
RLTR | 0.443
RRTC | 0.314
RKTK | ≤ 0.2
RHTG | ≤ 0.2
RKTR | 0.602
RRTR | 0.75
RKTN | ≤ 0.2
RNPQ | ≤ 0.2
MEAC | ≤ 0.2
CITN | ≤ 0.2
YDAI | ≤ 0.2
TGAY | ≤ 0.2
NFLN | ≤ 0.2
CWAR | ≤ 0.2
PSCM | ≤ 0.2
QDAF | ≤ 0.2
APPH | ≤ 0.2
CTYS | ≤ 0.2
ATYE | ≤ 0.2
RPTR | ≤ 0.2
RMTH | ≤ 0.2
RCTR | 0.534

Variant | one-hybrid fitness for binding NBS DNA
RFTR | 0.298
RMTR | 0.446
RMTP | ≤ 0.2
FPHC | ≤ 0.2
CSFN | ≤ 0.2
QPVH | ≤ 0.2
QPVN | ≤ 0.2
QPVR | 0.377
QDVR | ≤ 0.2
QSVN | ≤ 0.2
QGVR | ≤ 0.2
QCVR | 0.48
QSVR | 0.379
QSVD | ≤ 0.2
RICA | ≤ 0.2
IIHR | ≤ 0.2
TNLI | ≤ 0.2
SPSF | ≤ 0.2
FYQC | ≤ 0.2
GTTP | ≤ 0.2
QTEN | ≤ 0.2
QCER | 0.438
QSER | 0.285
QTEP | ≤ 0.2
QTER | 0.458

Variant | one-hybrid fitness for binding NBS DNA
QIER | 0.219
QPER | ≤ 0.2
QHER | 0.288
QRER | 0.637
SKCT | ≤ 0.2
HAHK | ≤ 0.2
QAQC | ≤ 0.2
VFIG | ≤ 0.2
QRSM | 0.374
QPSN | ≤ 0.2
QSSH | ≤ 0.2
QPSM | ≤ 0.2
QCSC | ≤ 0.2
QRSC | 0.366
QSSC | ≤ 0.2
QRSH | 0.522
QCSM | ≤ 0.2
QRSN | 0.366
QCSN | ≤ 0.2
QCSH | 0.272
YCVT | ≤ 0.2
ANMM | ≤ 0.2
GNYC | ≤ 0.2
